Laboratory results taken from PubChem BioAssay (NCI).
This is part of a sample that, as a whole, favours compounds with a hit. Of some 79,000 tested, about 15% had one in any assay. Values without a mark were called inactive. Cut-off read from the data, not from the text of the source: active = growth inhibition above about 70%; inactive = the rest.

test: NCI Yeast Anticancer Drug Screen. Data for the mlh1 rad18 strain (AID 175); conditions: S. cerevisiae mlh1 rad18 strain growth inhibition; at 50.0 µM; active compounds read high
Protocol: Growth inhibition of yeast strains with defined genetic alterations is measured as a screen for potential anti-cancer activity. Selected strains with alterations in DNA damage repair or cell cycle control were exposed to compounds and growth inhibition was measured relative to vehicle treated controls. The strain used in this assay is mlh1 rad18

Compound	growth inhibition
C[N+]12C(=O)CC3OCC=C4C[N+]5(C)CCC6(c7ccccc71)C2C3C4CC65O (stereo not given)	-14.8%
OC1CCN(C2(c3ccccc3)CCCCC2)CC1	0.15%
CCCCC(CC)COP(=S)(S)OCC(CC)CCCC.[Sn] (stereo not given)	-7.7%
O=C(O)CCCO	-10.4%
CNc1ccccc1C(=O)O	3.15%
O=C1C(=C([O-])c2ccccc2)C(=O)c2ccccc21.O=C1C(=C([O-])c2ccccc2)C(=O)c2ccccc21.[Fe+2]	15.8%
c1cc[c]([Ge]([c]2ccccc2)[c]2ccccc2)cc1	14.4%
Cc1ccnc(NN=O)c1	2.25%
Nc1nc(N)c(N=Nc2ccc([As](=O)(O)O)c(O)c2)c(N)n1	-18.1%
CN(C)CCCN1CCCCC1	-8%
CCOP(=O)(CC(N)=O)OCC	-11.8%
OC12CCC[N+]1(Cc1ccccc1)CCC2 (stereo not given)	-18.1%
CCC1CN1P1(=O)OCC(C)(N)CO1 (stereo not given)	-10.6%
CCC1NCCc2cc(OC)c(O)cc21 (stereo not given)	-11.4%
O=S(=O)(c1ccccc1)N1CC1CI (stereo not given)	1.75%
CN1C(=O)C[N+]([O-])=C(c2ccccc2)c2cc(Cl)ccc21	-13.7%
c1ccc2c(C3NCCc4[nH]cnc43)cccc2c1 (stereo not given)	4.65%
[O-][Cl+3]([O-])([O-])[O-].[O]=[Ru]=[O].c1ccc(-c2ccccn2)nc1.c1ccc(-c2ccccn2)nc1	27.4%
O=C(CC(=O)C(F)(F)F)c1ccco1.[Fe]	14.7%
ClC1=C(Cl)C2(Cl)C3C4CC(C5OC45)C3C1(Cl)C2(Cl)Cl (stereo not given)	-6.8%

Compound	growth inhibition
Cc1nccc2c1[nH]c1ccccc12	2.3%
CC(=O)c1ccccc1N=Nc1ccc(N(CCCl)CCCl)cc1C	31.4%
CS(=O)(=O)Oc1c(Cl)cc(S(=O)(=O)F)cc1Cl	40.1%
COc1ccc(CCF)cc1	-3.85%
O=S(=O)(F)c1cc(Cl)c(O)c(S(=O)(=O)F)c1	10.1%
NC(Cc1ccccc1)c1nn[nH]n1 (stereo not given)	-19.3%
Cc1c([As](=O)(O)O)ccc2nc3c(C)c([As](=O)(O)O)ccc3nc12	21.6%
COc1ccc2c(c1)C1(C)CCN(CCc3ccccc3)C(C2)C1C (stereo not given)	24.4%
C=CC1CC=CCC1 (stereo not given)	-11.9%
CC(=O)OC(C[N+](=O)[O-])C(Cl)(Cl)Cl (stereo not given)	2.95%
CC12CC/C(=C3/C=CC(=O)S3)C=C1CCC1C2CCC2(C)C(O)CCC12 (stereo not given)	15.8%
Cc1ccc2c(c1)C(=S)N1CSCC1c1nncn1-2 (stereo not given)	35.8%
CC12CCC3C(CCC4CC(Cl)CCC43C)C1CCC2=O (stereo not given)	-5.05%
CC(=O)OC1CCC2(C)C(CCC3C2CCC2(C)C3CC(CC(=O)O)C2OC(C)=O)C1 (stereo not given)	24%
S=C(N=Nc1ccccc1)NNc1ccccc1.[Cu+2]	-15.2%
O=[N+]([O-])c1cc(S(=O)(=O)O)cc([N+](=O)[O-])c1Cl	24.8%
C=CCP(c1ccccc1)c1ccccc1	-13.5%
Clc1cccc2ccccc12	16.1%
NC(Cc1cccc(NP(=S)(NCCO)N2CC2)c1)C(=O)O (stereo not given)	4.35%
CCOC(=O)C(C#N)c1ccccc1 (stereo not given)	43.4%
